# Screening data (PubChem)
# FBW7 act – FBW7 E3 ligase activators, primary screen, biochemical, AlphaScreen, human. F-box/WD repeat-containing protein 7 (Homo sapiens), Q969H0. AlphaScreen FBW7–phospho-cyclin E peptide binding, activator screen. normalized activity (activation), % at 26.1 µM. 650,000 compounds, 0.13% hits. AID 1259310, 2017; in the data active = normalized activity above about 1.9%;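 also: purified mutant Fbw7 with reduced substrate affinity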
# TEAD-YAP block – TEAD-YAP interaction inhibition, primary screen, TEAD-YAP interaction inhibitor project, luminescence, HEK-TIYL cells. 640,000 compounds, 1.4% hits. TEAD-Gal4/YAP UAS-luciferase luminescence. AID 1259422, 2018. inhibition, % at 9.12 µM; in the data active = inhibition above about 32%;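 also: 0% = median of test compound wells and 100% = reference inhibitor wells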
# MITF primary – MITF inhibitors, primary screen, biochemical, AlphaScreen, human; Microphthalmia-associated transcription factor (Homo sapiens), O75030; AlphaScreen MITF homodimerization, bead proximity signal; inhibition, % at 2.6 µM; 650,000 compounds, 0.91% hits; AID 1259374, 2018; in the data active = inhibition above about 50%;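 also: 0% = vehicle wells with protein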
# GPR151 ag – activators of human GPR151, primary screen, cell-based, PathHunter beta-arrestin, luminescence; G-protein coupled receptor 151 (Homo sapiens), Q8TDV0; PathHunter beta-arrestin GPR151 cells; activation, % at 11.2 µM; 650,000 compounds, 1% hits; in the data active = activation above about 4.9%;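 also: 0% = median of compound wells and 100% = cells with positive control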
# Target sequence (Q8TDV0 whole entry, looked up): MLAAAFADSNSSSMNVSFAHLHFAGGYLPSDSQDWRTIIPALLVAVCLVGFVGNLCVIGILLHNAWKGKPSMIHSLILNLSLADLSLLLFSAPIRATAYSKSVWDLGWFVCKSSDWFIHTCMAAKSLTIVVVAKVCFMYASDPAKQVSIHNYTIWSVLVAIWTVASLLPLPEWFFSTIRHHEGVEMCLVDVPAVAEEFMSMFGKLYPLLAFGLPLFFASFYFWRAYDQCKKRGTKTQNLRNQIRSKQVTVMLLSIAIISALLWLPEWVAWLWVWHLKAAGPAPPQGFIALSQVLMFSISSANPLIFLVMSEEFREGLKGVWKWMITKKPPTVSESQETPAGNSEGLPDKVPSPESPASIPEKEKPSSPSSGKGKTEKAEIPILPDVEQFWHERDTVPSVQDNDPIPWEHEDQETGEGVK
# An asterisk follows results filed as active. Only some compounds are listed: those with a hit (about 3.5% of all), similar ones and a draw of the others.
SMILES,FBW7 act,TEAD-YAP block,MITF primary,GPR151 ag
O=c1c2ccccc2nc(-c2ccc(Br)cc2)n1NCc1ccc(Oc2ccccc2)cc1,0,-4,-5,-1
N#Cc1cc2cc3c(cc2nc1SCC(=O)NCc1ccccc1)OCCO3,0,36*,11,2
COC(=O)c1c(NC(=O)C2CC2c2ccccc2)sc(C(=O)N(C)C)c1C (configuration not stated),0,-17,3,0
COc1ccc(C2CC(C(F)(F)F)n3nc(C(=O)Nc4cccc(Cl)c4C)cc3N2)cc1 (configuration not stated),0,-4,-6,2
CNC(=O)c1ccccc1Nc1cc(Nc2ccc(C(=O)N(C)C)cc2C)ncc1C(F)(F)F,0,73*,-4,0
COc1ccc(S(=O)(=O)Nc2cc3c4c(oc3cc2C)CCCC4=O)cc1,0,55*,1,1
COc1cccc(C(=O)Nc2ccccc2C(=O)OCC(=O)c2ccc(-c3ccccc3)cc2)c1,0,4,13,0
COc1ccc(C(=O)N/N=C(\C)CC(=O)Nc2cccc3c2CCCC3)cc1OC,0,32*,9,-1
COc1cc(Nc2cc(C)nc(Nc3ccccc3)n2)cc(OC)c1OC,0,47*,2,1
COc1ccccc1CNC(=O)c1cc2c(=O)n(C)c3ccccc3c2s1,0,3,-13,1
N#Cc1cc2cc3c(cc2nc1SCC(=O)Nc1ccccc1F)OCCO3,0,54*,2,1
O=C(Nc1ccc(Cn2ccnc2)cc1)c1cccc(-n2cc(NC(=O)C3CCc4ccccc43)cn2)c1 (configuration not stated),0,37*,-3,-1
COc1ccccc1C(NC(=O)C1CCCCC1)c1ccc2cccnc2c1O (configuration not stated),-1,61*,8,1
N#Cc1c(NC(=O)c2ccc([N+](=O)[O-])cc2[N+](=O)[O-])sc2c1CCCC2,0,2,-19,0
O=C(COc1ccc2c(c1)CCC2)Nc1nccs1,0,74*,5,-3
CC(C)Oc1ccccc1/C=C1/SC(N2CCOCC2)=NC1=O,0,45*,-5,0
CC(C)Oc1ccccc1/C=C1/SC(N2CCCC2)=NC1=O,0,38*,-6,-2
Cc1cccc(C(=O)Nc2ccccc2C(C)C)c1,0,-5,-15,-3
Cc1cc(/C=C2/C(=O)NC(=S)N(Cc3ccco3)C2=O)c(C)n1C,-1,0,77*,0
O=[N+]([O-])c1ccc(S(=O)(=O)N2CCN(S(=O)(=O)N3CCOCC3)CC2)cc1,0,12,-3,3
O=C(c1ccccc1)c1ccc(C(=O)N2CCN(c3ccccc3)CC2)o1,0,-29,-4,0
COCCNCCCCOc1cc(C)ccc1C(C)(C)C,0,-4,39,-1
O=C(CN1CCCC1)Nc1ccccc1,1,-14,11,4
FC(F)(F)c1cccc(CNc2nc(Nc3cccnc3)nc3c2ncn3-c2ccccc2)c1,0,46*,18,-1
COc1ccc2cc3c(N)nn(C(=O)c4ccccc4F)c3nc2c1,0,55*,4,0
SMILES,FBW7 act,TEAD-YAP block,MITF primary,GPR151 ag
COc1cc(C)ccc1S(=O)(=O)Oc1cccc2ccc(C)nc12,0,37*,11,1
CC(=O)Nc1ccc(-c2csc(NCc3ccccc3)n2)cc1,0,-33,8,2
CCc1cc(N2CC=CCC2)n2nc3nc(C)cc(C)c3c2n1,0,-6,-7,0
Cc1ccc(CNC(=O)CN2C(=O)CCc3ccccc32)cc1,0,-4,10,0
COc1ccc(C2=NN(C(=O)c3cc(OC)c(OC)c(OC)c3)C(c3ccccc3OC)C2)cc1OC (configuration not stated),0,35*,-4,1
CCC1CCCCN1C(=O)c1cc(COc2ccc3ncccc3c2)on1 (configuration not stated),1,49*,6,0
CC(=O)N(C1=C(Cl)C(=O)c2ccccc2C1=O)c1ccc(Br)cc1,0,11,18,0
CCCNc1nc(N2CCN(c3ccccn3)CC2)nc2c1ncn2-c1ccsc1,0,12,8,2
CCN1/C(=C/c2cccc[n+]2C)Sc2ccccc21,0,46*,-2,2
CCOC(=O)c1cc(-c2ccc(N(CC)CC)cc2)no1,5.3*,-58,11,0
CC(C)CN1C(=O)C(=O)N(CC(=O)NC2CCCc3ccccc32)C1=O (configuration not stated),0,-6,-11,0
O=C(OCc1csc(Nc2ccccc2)n1)C1CC2C=CC1C2 (configuration not stated),0,38*,-6,-4
COc1cccc(C(=O)Oc2coc(CSc3nnc(NC(C)=O)s3)cc2=O)c1,0,-2,-5,-1
COCCN1C(=O)/C(=C/c2ccccc2OC)SC1=S,0,3,18,0
